Source: PubChem BioAssay
Active and inactive are the calls of the source. Unless noted, the rule behind the calls is not given here.

What was measured:
[1] = A549 cell viability effects, profiling panel, calcein-AM fluorescence, 48 h, basal (AID 1162); details: higher = more signal; note: test concentration not given here
[2] = adipocyte viability effects, profiling panel, cell-based, 3T3-L1 adipocytes, calcein-AM fluorescence, 48 h, basal (AID 1163); details: 3T3-L1 adipocytes viability, higher = more signal; note: test concentration not given here
[3] = HepG2 cell viability effects, profiling panel, calcein-AM fluorescence, 48 h, basal (AID 1164); details: higher = more signal; note: test concentration not given here
[4] = MM1S cell viability effects, profiling panel, calcein-AM fluorescence, 48 h, basal (AID 1165); details: higher = more signal;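 note: viability of MM1S multiple myeloma cells under basal unstimulated conditions; test concentration not given here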
[5] = basal RPMI8226 viability, no added stimulus, profiling panel, cell-based, calcein-AM fluorescence, 48 h, PK04 Diversity Set (AID 1166); details: RPMI8226 myeloma viability, higher = more signal;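 note: cells grown under basal conditions without added stimulus; test concentration not given here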
[6] = basal HepG2 mitochondrial membrane potential changes, profiling panel, cell-based, JC-1 fluorescence, 24 h, 100 nL compound (AID 1167); details: higher = more signal; note: test concentration not given here
[7] = basal 3T3-L1 adipocyte mitochondrial potential changes, profiling panel, cell-based, JC-1 fluorescence, 3T3-L1 adipocytes, 24 h, 100 nL compound (AID 1168); details: JC-1 mitochondrial fluorescence, higher = more signal, called active from +8 up or from −8 down; note: test concentration not given here
[8] = basal RPMI8226 mitochondrial membrane potential changes, profiling panel, cell-based, JC-1 fluorescence, 24 h, 100 nL compound (AID 1169); details: RPMI8226 myeloma, JC-1 mitochondrial potential fluorescence, higher = more signal; note: test concentration not given here
[9] = basal MM1S mitochondrial membrane potential changes, profiling panel, cell-based, JC-1 fluorescence, 24 h, 100 nL compound (AID 1170); details: higher = more signal; note: test concentration not given here
[10] = A549 lung cancer cell viability effects, profiling panel, resazurin fluorescence, 24 h, PK04 Diversity Set (AID 1171); details: higher = more signal, called active from +8 up or from −8 down; note: test concentration not given here
[11] = HepG2 liver cancer cell viability effects, profiling panel, resazurin fluorescence, 24 h, PK04 Diversity Set (AID 1172); details: higher = more signal; note: test concentration not given here
[12] = basal S. cerevisiae growth modulation, no modifier, primary screen, OD600, strain BY4716, 24 h, basal condition (AID 1173); details: OD600, 24 h, higher = more signal, called active from +8 up or from −8 down
[13] = MM1S myeloma cell viability, profiling panel, resazurin fluorescence, basal, 24 h, PK04 Diversity Set (AID 1174); details: higher = more signal, called active from +8 up or from −8 down;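 note: MM1S multiple myeloma cell line; test concentration not given here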
[14] = biological target: Dihydroorotate dehydrogenase (quinone), mitochondrial (Plasmodium falciparum (isolate 3D7)) (UniProt Q08210); test: PfDHODH enzyme inhibitors, primary screen, biochemical, C-terminal His tag, absorbance 600 nm (AID 1175); details: DCIP absorbance 600 nm, higher = more signal, called active from +8 up or from −8 down;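 note: recombinant parasite enzyme with a five histidine tag at its C terminus; test concentration not given here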
Chain of Dihydroorotate dehydrogenase (quinone), mitochondrial (Plasmodium falciparum (isolate 3D7)) (Q08210 whole entry, looked up): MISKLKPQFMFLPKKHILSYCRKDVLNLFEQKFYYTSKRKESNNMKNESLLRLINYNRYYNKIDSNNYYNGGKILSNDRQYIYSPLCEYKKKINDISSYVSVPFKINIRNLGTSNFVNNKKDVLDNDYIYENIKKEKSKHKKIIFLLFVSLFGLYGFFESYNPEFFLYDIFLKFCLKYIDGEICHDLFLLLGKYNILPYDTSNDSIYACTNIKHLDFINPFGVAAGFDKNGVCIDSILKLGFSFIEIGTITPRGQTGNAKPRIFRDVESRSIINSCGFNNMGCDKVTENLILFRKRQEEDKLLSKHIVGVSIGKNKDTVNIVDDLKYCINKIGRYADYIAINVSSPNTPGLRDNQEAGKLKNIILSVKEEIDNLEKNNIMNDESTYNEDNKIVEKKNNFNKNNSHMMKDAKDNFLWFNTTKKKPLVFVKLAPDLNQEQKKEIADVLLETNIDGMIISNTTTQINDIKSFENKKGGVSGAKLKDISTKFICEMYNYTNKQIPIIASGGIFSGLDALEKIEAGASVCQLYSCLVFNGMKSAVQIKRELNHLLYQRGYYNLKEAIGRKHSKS

[15] = P. aeruginosa biofilm formation inhibitors, primary screen, strain PAO1, LB-PBS medium, absorbance 600 nm (AID 1176); note: test concentration not given here; details: P. aeruginosa PAO1 growth/biofilm, A600, 12 h; higher = more signal
[16] = S. cerevisiae RM11-1a growth modifiers, primary screen, strain RM11-1a, OD600, basal, 24 h (AID 1177); details: OD600, 24 h, higher = more signal, called active from +8 up or from −8 down;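 note: cultures grown under basal conditions with no added stressor; test concentration not given here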
[17] = E. coli acrAB mutant growth effects, primary screen, E. coli filamentation inducers, strain DRC39, OD650, 24 h (AID 1178); details: higher = more signal, called active from +8 up or from −8 down;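 note: growth measured as culture turbidity by optical density at 650 nm; test concentration not given here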
[18] = E. coli acrAB mutant growth effects, primary screen, E. coli filamentation inducers, strain DRC39, OD650, 48 h (AID 1179);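 note: screen aims at cell division blockers that make cells filament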; details: E. coli DRC39 delta-acrAB growth, higher = more signal, called active from +8 up or from −8 down
[19] = RPMI8226 myeloma cell viability, profiling panel, resazurin fluorescence, basal, 24 h, PK04 Diversity Set (AID 1180); details: higher = more signal;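 note: RPMI8826 multiple myeloma cell line at 5000 cells per well; test concentration not given here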
[20] = biological target: E3 ubiquitin-protein ligase XIAP (Homo sapiens) (UniProt P98170); test: XIAP binders, primary screen, biophysical, small-molecule microarray, fluorescence 635 nm (AID 1181); details: small-molecule microarray binding, higher = more signal;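 note: score merges 667 nm emission and signal to noise over triplicate slides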
Chain of E3 ubiquitin-protein ligase XIAP (Homo sapiens) (P98170 whole entry, looked up): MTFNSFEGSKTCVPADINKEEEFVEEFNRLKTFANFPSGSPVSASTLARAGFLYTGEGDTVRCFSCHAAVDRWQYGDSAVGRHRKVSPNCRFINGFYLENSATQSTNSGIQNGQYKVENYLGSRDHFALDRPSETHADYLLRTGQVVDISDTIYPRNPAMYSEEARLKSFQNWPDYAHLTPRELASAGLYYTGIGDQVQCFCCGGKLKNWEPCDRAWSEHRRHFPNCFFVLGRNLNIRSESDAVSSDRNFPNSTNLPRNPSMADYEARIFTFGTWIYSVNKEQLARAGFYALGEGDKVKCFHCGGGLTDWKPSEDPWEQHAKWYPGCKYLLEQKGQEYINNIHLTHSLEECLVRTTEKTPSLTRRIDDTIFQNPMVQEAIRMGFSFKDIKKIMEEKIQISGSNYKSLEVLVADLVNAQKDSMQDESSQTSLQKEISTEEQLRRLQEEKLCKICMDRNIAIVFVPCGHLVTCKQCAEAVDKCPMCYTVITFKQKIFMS

CC(C)OC(=O)CC(=O)CC(O)c1cccc([N+](=O)[O-])c1 (stereo not given)
z-score [1]: 1.07 | z-score [2]: 0.804 | z-score [3]: 0.729 | z-score [4]: 1.21 | z-score [5]: 0.0484 | z-score [6]: -0.524 | z-score [7]: -0.718 (inactive) | z-score [8]: 0.193 | z-score [9]: -1.38 | z-score [10]: 0.0126 (inactive) | z-score [11]: -0.476 | z-score [12]: -3.08 (inactive) | z-score [13]: 0.326 (inactive) | composite z-score [14]: -2.1 (inactive) | z-score [15]: 1.1 (inactive) | z-score [16]: -2.42 (inactive) | z-score [17]: 0.704 (inactive) | z-score [18]: 2 (inactive) | z-score [19]: 0.083 | composite z-score [20]: 0.15

Cc1ccc(F)cc1S(=O)(=O)N[C@H]1CCN(Cc2ccc(OC(C)C)cc2)C1
z-score [1]: 0.376 | z-score [2]: -0.535 | z-score [3]: -0.7 | z-score [4]: -1.4 | z-score [5]: -1.93 | z-score [6]: -0.809 | z-score [7]: 0.416 (inactive) | z-score [8]: 0.0436 | z-score [9]: -1.41 | z-score [10]: -0.477 (inactive) | z-score [11]: -0.757 | z-score [12]: -9.28 (active) | z-score [13]: -1.1 (inactive) | composite z-score [14]: -0.0588 (inactive) | z-score [15]: -0.107 (inactive) | z-score [16]: 0.297 (inactive) | z-score [17]: -1.42 (inactive) | z-score [18]: -2.48 (inactive) | z-score [19]: -1.19 | composite z-score [20]: -0.0773

COc1ccc([Si](C)(C)[C@H]2[C@H](CCO)O[C@@]3(C(=O)N(Cc4cccc(N5C(=O)c6ccccc6Oc6ccccc65)c4)c4ccccc43)[C@@H]2C)cc1
z-score [1]: -1.24 | z-score [2]: 0.508 | z-score [3]: -4.22 | z-score [4]: -2.87 | z-score [5]: -4.3 | z-score [6]: -0.19 | z-score [7]: 2.27 (inactive) | z-score [8]: -1.03 | z-score [9]: -1.84 | z-score [10]: -2.25 (inactive) | z-score [11]: -1.86 | z-score [12]: -0.653 (inactive) | z-score [13]: -2.97 (inactive) | composite z-score [14]: 0.75 (inactive) | z-score [15]: 1.01 (inactive) | z-score [16]: 3.62 (inactive) | z-score [17]: 1.42 (inactive) | z-score [18]: 0.597 (inactive) | z-score [19]: -4.05 | composite z-score [20]: -0.115

C=C(COC)/C(=C/C[C@H](OC(C)=O)c1ccccc1OCCO)c1cc(C(=O)OC)ccc1OC
z-score [1]: -0.168 | z-score [2]: 1.66 | z-score [3]: -0.63 | z-score [4]: -3.06 | z-score [5]: -1.74 | z-score [6]: 0.532 | z-score [7]: -0.112 (inactive) | z-score [8]: 0.0983 | z-score [9]: -1.29 | z-score [10]: -0.0553 (inactive) | z-score [11]: -0.216 | z-score [12]: -1.14 (inactive) | z-score [13]: 0.181 (inactive) | composite z-score [14]: -1.68 (inactive) | z-score [15]: -0.718 (inactive) | z-score [16]: 0.0505 (inactive) | z-score [17]: -0.474 (inactive) | z-score [18]: -0.653 (inactive) | z-score [19]: -0.776 | composite z-score [20]: -0.239

CO[C@H]1O[C@H](CO)[C@@H](OC(=O)Nc2ccccc2)[C@H](OC(=O)Nc2ccccc2)[C@H]1OC(=O)Nc1ccccc1
z-score [1]: -1.27 | z-score [2]: 0.416 | z-score [3]: -1.92 | z-score [4]: -0.77 | z-score [5]: -3.14 | z-score [6]: 0.292 | z-score [7]: 0.0293 (inactive) | z-score [8]: -0.77 | z-score [9]: -1.06 | z-score [10]: -3.04 (inactive) | z-score [11]: -1.08 | z-score [12]: 0.0367 (inactive) | z-score [13]: -2.78 (inactive) | composite z-score [14]: 1.02 (inactive) | z-score [15]: -0.317 (inactive) | z-score [16]: 1.84 (inactive) | z-score [17]: 1.48 (inactive) | z-score [18]: 0.536 (inactive) | z-score [19]: -1.95 | composite z-score [20]: -0.0125

O=C1C[C@]2(c3ccc([N+](=O)[O-])cc3)C(=O)N(C3CC3)c3cc(CO)ccc3[C@H]2N1C1CCCCC1
z-score [1]: -0.164 | z-score [2]: -0.898 | z-score [3]: 0.214 | z-score [4]: -0.464 | z-score [5]: 0.474 | z-score [6]: -1.07 | z-score [7]: -0.185 (inactive) | z-score [8]: -0.691 | z-score [9]: -0.993 | z-score [10]: -0.332 (inactive) | z-score [11]: 0.277 | z-score [12]: 0.462 (inactive) | z-score [13]: -0.0174 (inactive) | composite z-score [14]: -3.75 (inactive) | z-score [15]: 0.475 (inactive) | z-score [16]: 0.3 (inactive) | z-score [17]: 0.0977 (inactive) | z-score [18]: 0.284 (inactive) | z-score [19]: -0.34 | composite z-score [20]: -0.0286

C=C(CCCC)/C(=C/C[C@@H](OC(C)=O)c1ccc(CO)o1)c1cnc2ccccc2c1
z-score [1]: 0.159 | z-score [2]: 1.04 | z-score [3]: -0.042 | z-score [4]: -1.56 | z-score [5]: -1.52 | z-score [6]: -0.462 | z-score [7]: -0.583 (inactive) | z-score [8]: -0.133 | z-score [9]: -1.12 | z-score [10]: -1.29 (inactive) | z-score [11]: -1.53 | z-score [12]: -0.293 (inactive) | z-score [13]: -0.291 (inactive) | composite z-score [14]: -6.85 (inactive) | z-score [15]: 0.0022 (inactive) | z-score [16]: 0.324 (inactive) | z-score [17]: -1.1 (inactive) | z-score [18]: -0.856 (inactive) | z-score [19]: -0.521 | composite z-score [20]: 0.1

COC(=O)C(CC#Cc1ccc2c(c1)[C@]1(C(=O)N2)[C@H](C(=O)N2CCc3cc(OC)c(OC)cc3C2)[C@H]2C(=O)O[C@H](c3ccccc3)[C@H](c3ccccc3)N2[C@@H]1c1ccccc1OCCO)C(=O)OC
z-score [1]: -0.179 | z-score [2]: -0.665 | z-score [3]: 0.43 | z-score [4]: -0.151 | z-score [5]: 0.546 | z-score [6]: -0.0236 | z-score [7]: 0.968 (inactive) | z-score [8]: -0.839 | z-score [9]: -1.42 | z-score [10]: -0.694 (inactive) | z-score [11]: -0.553 | z-score [12]: 1.79 (inactive) | z-score [13]: -1.03 (inactive) | composite z-score [14]: -7.03 (inactive) | z-score [15]: 3.81 (inactive) | z-score [16]: 2.83 (inactive) | z-score [17]: 0.154 (inactive) | z-score [18]: 0.618 (inactive) | z-score [19]: -0.705 | composite z-score [20]: -0.11
